Among the data in PubChem BioAssay (NCATS) are Potency and viability (% of DMSO control) values, retold here.

Molecules are shown by their SMILES. Records with an inconclusive call do not appear. The source made the active and inactive calls. The call rests on the fitted dose curve; in most records, active means well fitted cell-killing curve with a large enough effect; inconclusive means small, poorly fitted or top-dose-only effect, or effect the other way; inactive means no such curve, though single readings can be large or run the other way.
Potency means the concentration at half of the fitted maximal effect.

This assay in a line: Quantitative High-Throughput drug screen in 47 multiple myeloma cell lines against the NCATS MIPE library collection: UTMC2_PLB cell viability assay (AID 1919868). Further: nearly all actives have a fitted effect of over 55% in size. The note with it: CellTiter-Glo ATP luminescence, 48 h; viability (% of DMSO control): at 45.8 µM (top of the series). An excerpt: PI: Beverly A. Mock Ph.D.
Laboratory of Cancer Biology and Genetics,
Center for Cancer Research, National Cancer Institute,
National Institute of Health, Bethesda, Maryland
Drug resistance and disease progression are common in multiple myeloma (MM) patients, underscoring the need for new therapeutic combinations. […] We hypothesized that effective combinations would reduce MYC expression and enhance p16 activity. […] These preclinical data identify potentially useful drug combinations for evaluation in drug-resistant MM and reveal potential mechanisms of combined drug sensitivity.
Described herein is the primary MIPE qHTS used to cherrypick compounds. Validated compounds were then further tested for potential synergistic activiy.
[1] Peat TJ, Gaikwad SM, Dubois W, Gyabaah-Kessie N, Zhang S, Gorjifard S, Phyo Z, Andres M, Hughitt VK, Simpson RM, Miller MA, Girvin AT, Taylor A, Williams D, D'Antonio N, Zhang Y, Rajagopalan A, Flietner E, Wilson K, Zhang X, Shinn P, Klumpp-Thomas C, McKnight C, Itkin Z, Chen L, Kazandijian D, Zhang J, Michalowski AM, Simmons JK, Keats J, Thomas CJ, Mock BA. Drug combinations identified by high-throughput screening promote cell cycle transition and upregulate Smad pathways in myeloma. Cancer Lett. 2023 Aug 1;568:216284. doi: 10.1016/j.canlet.2023.216284. Epub 2023 Jun 24. PMID: 37356470; PMCID: PMC10408729.
SEQUENCE No. (e.g., 1, 2, 3, etc.); […] (e.g., Cells, Incubation, Reagent, etc.); VALUE and DESCRIPTION.
1; Cells; 5 uL; white, solid bottom 1536-well Greiner assay plate.
2; Compounds; 23 nL; Kalypsis pin tool (Wako USA) equipped with a 1536-well pin head to transfer to the assay plates.
3; Incubation; 48 hours; 37C incubation.
4; Reagent;5uL; CellTiter Glo (Promega).
5; Detector; 425V; Luminescence; Viewlux PerkinElmer.
NOTES (numbers refer to Sequence numbers above)
1. The cell-based screening methods employed in this study were like those previously published. Briefly, the corresponding myeloma cell lines were screened in 1,536-well plates with 500 cells, 5-uL per well for inhibition of cell viability (assessed by measuring ATP levels with CellTiterGlo).
2. NCATS MIPE 4.0 library of approved and investigational drugs were added using the Kalypsis pin tool. Wells treated with DMSO only for 100% viability and media only for 0% viability were used as controls.
3. The assay plates were covered and incubated for 48 hours in a 37C, 5% CO2 incubator with controlled humidity.
4. After 48 hours, CellTilter-GloTM luminescent substrate mix (Promega) reagent was added to the assay plate and plates we incubated for 5 min at room temperature.
5. Signal was measured as median relative luminescence units on a ViewLux (PerkinElmer) multiplate reader.
[1] Heske CM, Davis MI, Baumgart JT, Wilson K, Gormally MV, Chen L, Zhang X, Ceribelli M, Duveau DY, Guha R, Ferrer M, Arnaldez FI, Ji J, Tran HL, Zhang Y, Mendoza A, Helman LJ, Thomas CJ. Matrix Screen Identifies Synergistic Combination of PARP Inhibitors and Nicotinamide Phosphoribosyltransferase (NAMPT) Inhibitors in Ewing Sarcoma. Clin Cancer Res. 2017 Dec 1;23(23):7301-7311. doi: 10.1158/1078-0432.CCR-17-1121. Epub 2017 Sep 12. PMID: 28899971; PMCID: PMC6636827.
In general terms: Cellular ATP, detected with luciferase, serves as a proxy for viable cell number.
Consider `CC1(C)CCC2=C(O1)c1ccccc1C(=O)C2=O`, for which the Potency was 20.9 µM (active). In the case of `Cc1c(O)cccc1C(=O)N[C@@H](CSc1ccccc1)[C@H](O)CN1C[C@H]2CCCC[C@@H]2C[C@@H]1C(=O)NC(C)(C)C`, the Potency was 23.5 µM (active). The same measure, in the same setting: with `COc1ccc(C2Sc3ccccc3N(CCN(C)C)C(=O)C2OC(C)=O)cc1` (stereo not given) the figure was 16.6 µM (active); with `CO[C@H]1C=CC=C(C)C(=O)NC2=CC(=O)C(NCCN(C)C)=C(C[C@@H](C)C[C@H](OC)[C@@H](O)[C@@H](C)C=C(C)[C@@H]1OC(N)=O)C2=O`, 0.0662 µM (active); with `O=C1NC(=O)C(=Cc2ccc3c(c2)OC(F)(F)O3)S1`, 23.5 µM (active). For `Cc1ccc([C@@H]2O[C@H](CO)[C@@H](O)[C@H](O)[C@@H]2O)cc1Cc1ccc(-c2ccc(F)cc2)s1`, the Potency entry is “inactive”. Take `O=C1c2c(O)cc(O)cc2O[C@H](c2cc(O)c(O)c(O)c2)[C@H]1O`: the Potency entry was “inactive”.

Take `Cc1ccc(Nc2cc(-c3cccc(N4C(=O)c5ccccc5C4=O)c3)ncn2)cc1NS(C)(=O)=O`: the Potency is 20.9 µM (active). `CC(C)=CC[C@@H](O)C1=CC(=O)c2c(O)ccc(O)c2C1=O`: the Potency is 13.2 µM (active). With `Cc1ccc(C(=O)Nc2cccc(C(F)(F)F)c2)cc1Nc1nc(-c2cccnc2)nc2c1cnn2C`, the Potency was 11.8 µM (active). The same measure, in the same setting: with `COc1ccc(-c2cc(=O)c3c(O)cc(O)cc3o2)cc1O` the figure was 8.33 µM (active); with `O=C(O)C=Cc1ccc(O)c(O)c1`, “inactive”. `Cc1cnc(C(=O)O)c[n+]1[O-]`: the Potency result is “inactive”. As to `COc1cc(NC(=O)c2ccc(-c3ccc(Cl)cc3)o2)cc(OC)c1`, the Potency is 10.5 µM (active). In the case of `O=C(NC1CCOCC1)c1ccc(-c2cc(-c3cn[nH]c3-c3ccccn3)ccn2)cc1`, the Potency result is “inactive”.

Regarding `COc1ccc(Cc2nccc3cc(OC)c(OC)cc23)cc1OC`, the Potency entry was “inactive”.

Take `Cn1c(N2CCCCS2(=O)=O)nc(C(=O)NCc2ccc(F)cc2)c(O)c1=O`: the viability (% of DMSO control) was 149% (active). On to `CC(C)C(=O)Nc1ncc(-c2cc(C(F)F)nn2-c2c(Cl)cccc2Cl)s1`, for which the Potency is 20.9 µM (active). Still for that read-out and setting: with `CC[C@@]1(O)C[C@H](O[C@H]2C[C@H](N(C)C)[C@H](O[C@H]3C[C@H](O)[C@H](O[C@H]4CCC(=O)[C@H](C)O4)[C@H](C)O3)[C@H](C)O2)c2c(cc3c(c2O)C(=O)c2c(O)cccc2C3=O)[C@@H]1C(=O)OC` the figure was 0.187 µM (active). Still for that read-out and setting: with `COc1cc(Nc2ncc(F)c(Nc3ccc4c(n3)NC(=O)C(C)(C)O4)n2)cc(OC)c1OC` the figure was 0.59 µM (active); with `CC(=NNC(=S)N1CCC1)c1ccccn1`, “inactive”; with `CC(C)C(C)C=CC(C)C1CCC2C3=CC=C4CC(O)CCC4(C)C3CCC21C` (stereo not given), “inactive”. The same measure, in the same setting: with `O=c1cc(-c2ccc(O)cc2)oc2cc(O)cc(O)c12` the entry was “inactive”; with `CO[C@H]1C[C@@H]2CC[C@@H](C)[C@@](O)(O2)C(=O)C(=O)N2CCCC[C@@H]2C(=O)O[C@H]([C@H](C)C[C@@H]2CC[C@H](OCCO)[C@H](OC)C2)CC(=O)[C@H](C)C=C(C)[C@@H](O)[C@@H](OC)C(=O)[C@H](C)C[C@H](C)C=CC=CC=C1C`, 0.235 µM (active); with `C[C@@H]1CCN(C(=O)CC#N)C[C@H]1N(C)c1ncnc2[nH]ccc12`, “inactive”.

Turning to `O=C(O)c1c(Cl)c(Cl)c(Cl)c(Cl)c1-c1c2cc(I)c(=O)c(I)c-2oc2c(I)c(O)c(I)cc12`, the Potency entry was “inactive”. As to `NC[C@@H]1O[C@@H](O[C@H]2[C@@H](O)[C@H](O[C@@H]3[C@@H](O)[C@@H](N)C[C@H](N)[C@H]3O[C@H]3O[C@H](CN)[C@@H](O)[C@@H](O)[C@H]3N)O[C@H]2CO)[C@H](N)[C@@H](O)[C@@H]1O`, the Potency entry is “inactive”. With `O=c1cc(N2CCOCC2)oc2c(-c3cccc4c3sc3ccccc34)cccc12`, the Potency is 5.9 µM (active).

`C=C1C(=O)OC2C=C(C)CCC=C(C)CCC12` (stereo not given): the Potency result was “inactive”. On to `O=c1c(-c2ccc(O)cc2)coc2cc(OC3O[C@H](CO)[C@H](O)[C@H](O)[C@H]3O)cc(O)c12` (stereo not given in full), for which the Potency is 5.9 µM (active). On to `CC1(C)Cc2c(sc(NC(=S)NC(=O)c3ccccc3)c2C(=O)O)CO1`, for which the Potency was 20.9 µM (active). For the compound `Cc1nc(N)sc1-c1ccnc(Nc2ccc(N3CCOCC3)cc2)n1`, the Potency was 0.59 µM (active).

As for `COc1cc2ncnc(-n3nc(-c4ccccn4)nc3N)c2cc1OC`, the Potency was 3.32 µM (active). Take `CC(C)C[C@H](CC(=O)O)C(=O)N[C@@H](Cc1c[nH]c2ccccc12)C(=O)N[C@@H](C)c1ccccc1`: the Potency result was “inactive”.

In the case of `CC(C)OC(=O)CCCC=CC[C@@H]1[C@H](C=C[C@@H](O)COc2cccc(C(F)(F)F)c2)[C@H](O)C[C@@H]1O`, the Potency was 16.6 µM (active). Still for that read-out and setting: with `CC(=O)Oc1cc2c(s1)CCN(C(C(=O)C1CC1)c1ccccc1F)C2` (stereo not given) the figure was 2.96 µM (active); with `NC(CO)(CO)CCc1ccc(Sc2cccc(OCc3ccccc3)c2)cc1Cl`, 16.6 µM (active); with `Cc1[nH]c(C=C2C(=O)Nc3ccc(S(=O)(=O)Cc4c(Cl)cccc4Cl)cc32)c(C)c1C(=O)N1CCC[C@H]1CN1CCCC1`, 20.9 µM (active).

With `O=C1NC(=O)C(=Cc2ccc(-c3ccc(F)cc3)o2)S1`, the Potency entry is “inactive”. Take `O=C(O)c1ccccc1C(=O)Nc1ccc(-c2ccccc2)cc1`: the Potency entry was “inactive”.
